In ChEMBL document CHEMBL3988442, “University of Dundee, Small-Polar-MMV Screening Library” (2021):
The campaign covered roughly 48,000 compounds. About 13,000 (27%) showed an effect of 50% or more. The list shows a part of the results.

These molecules were tested on Wolbachia pipientis (assay: Anti-Wolbachia Cell-Based Screen). Conditions: 5 µM.
Type: functional
Set-up: scale not given: in the data most compounds retested in dose-response had high values

| Compound | Percent Effect [%] |
| --- | --- |
| Cc1ccc(C2CN(C(=O)NCc3nnc4ccccn34)CCO2)o1 (stereo unspecified) | -6.842 |
| CN(CCO)C[C@@H]1CN(Cc2ccccc2-c2ccccc2)C[C@@H]1CO | -1.449 |
| CCc1nsc(N2CCN(C(=O)COc3ccccc3)CC2)n1 | -3.89 |
| CCCS(=O)(=O)c1ncc(CN2CCC(CO)CC2)n1CC1CCCO1 (stereo unspecified) | 10.89 |
| COc1ccc(N(c2ccc(OC)cc2)c2ccc(C(=O)O)s2)cc1 | 99.84 |
| CCN(CCC(=O)OC)S(=O)(=O)c1cnc2c(c1)c(C)nn2C | 10.85 |
| COc1ccc(OC)c(-c2nc(CN(C)Cc3nncn3C)c(C)o2)c1 | 0.1711 |
| COCCN1C[C@H]2[C@@H](C1)N(Cc1ccc(C)o1)CC[C@H]2OC | 6.788 |
| CCOCCCC(=O)Nc1ccc(OCc2noc(C3CC3)n2)cc1 | 20.67 |
| Cc1noc(C)c1S(=O)(=O)NCC(C)(O)c1ccc2c(c1)OCO2 (stereo unspecified) | 22.76 |
| O=C(CCc1nc2ccccc2[nH]1)NC1CCOC2(CCOCC2)C1 (stereo unspecified) | 103.6 |
| CN1CSC[C@H]1C(=O)N1CCN(Cc2cccc(F)c2)CC1 | -1.728 |
| Cc1noc(C2CN(Cc3ccc4c(c3)CCO4)C2)n1.O=C(O)C(=O)O | 22.63 |
| COc1ccc2c(c1)CCCC2CC(=O)O (stereo unspecified) | -1.038 |
| O=C(NCc1ccc(Cl)cc1Cl)NCC1(O)CCSC1 (stereo unspecified) | -14.06 |
| CCN1CCN(C2CCN(Cc3noc(C)n3)CC2)C1=O | 2.974 |
| COC1CCN(C(=O)CCn2ccc(=O)[nH]c2=O)CC1 | -8.705 |
| CCN(CC)C(=O)Nc1ccc(N2CCSCC2)cc1C | -12.7 |
| Cn1nnc2c1CCN(S(C)(=O)=O)C2COCC1CC1 (stereo unspecified) | -21.64 |
| COc1cc(F)ccc1N1CCN(Cc2nc(C)c(C)o2)CC1 | -8.318 |
| CC(=O)NCC(=O)N1CCC2(CC1)NC(=O)CC2c1cnn(C)c1 (stereo unspecified) | 117.4 |
| Cc1cc2ccncc2n1CC1(O)CCN(C(=O)c2ccncc2)CC1 | 105.6 |
| CN1CCN(c2ncccc2CNc2ncccc2C#N)CC1 | 1.331 |
| N#Cc1cccc(N2CCC3(CCC(=O)N(CCCO)C3)CC2)n1 | -9.323 |
| COc1cccc([C@@H](C)n2ccnc2-c2cc3n(n2)CCNC3)c1 | -10.36 |
| O=C(Nc1ccccc1OCc1ccccn1)NC1CCOCC1 | 8.72 |

| Compound | Percent Effect [%] |
| --- | --- |
| COCCn1ccc2c(NC(=O)c3n[nH]c4c3CCC4)cccc21 | 97.48 |
| CCCS(=O)(=O)N1C[C@@H]2CN(Cc3cccs3)CCO[C@@H]2C1.O=C(O)C(F)(F)F | 8.558 |
| CC(C)N(Cc1cccnc1)C(=O)CSc1ccc(C#N)cc1 | -11.42 |
| CC(=O)c1c(C)nn(CC(=O)Nc2ccc(Br)cc2)c1C | -0.7117 |
| CC(=O)c1cccc(CN2CC(Oc3ccccc3C)C2)c1 | 6.758 |
| CC(C)NC(=O)C1CCC2(CCN(Cc3cnn(C)c3)CC2)C1.O=C(O)C(F)(F)F (stereo unspecified) | -6.614 |
| CN(C)C(C(=O)NCC1(N(C)C)CCOCC1)c1ccccc1F (stereo unspecified) | -12.63 |
| CCN(Cc1noc(CC(C)C)n1)Cc1ccccc1C | 1.611 |
| Cc1csc(NC(=O)C2CCN(Cc3cccc4c3OCCO4)CC2)n1 | 93.8 |
| O=C([C@H]1C[C@H]2OCC[C@H]2N(C(=O)c2cnccn2)C1)N1CCCCO1 | -3.887 |
| Cn1nc(CNC(=O)c2ccc3c(c2)OCO3)c2c1CCOC2 | 123.8 |
| O[C@@H]1C[C@H]2CN(Cc3ccccc3)[C@H](Cc3ccccc3)CN2C1 | 111.3 |
| Cn1cc(CN2CCn3cnc(COCC4CC4)c3C2)cn1.O=C(O)C(F)(F)F | 8.69 |
| CN1CCN(C(=O)C2CC=CC2)c2ccccc21 | -33.89 |
| CCN(C(=O)CNc1cc(C)c(F)cc1C(N)=O)C1CC1 | -0.2217 |
| Cc1ccc(C)c2c(C)c(C(=O)NCC[S+](C)[O-])[nH]c12 (stereo unspecified) | 91.32 |
| Cc1noc(C)c1CN1Cc2cn(C)nc2C(COCC2CC2)C1.O=C(O)C(F)(F)F.O=C(O)C(F)(F)F (stereo unspecified) | 0.03565 |
| CCCc1n[nH]c(=O)n1Cc1ccccc1F | -4.193 |
| CCC(=O)Nc1cc(Br)cnc1OCC(F)(F)F | -13.83 |
| COCc1cnc2n1CCN(C(=O)c1cn(C)c3ccccc13)C2C (stereo unspecified) | 101.2 |
| CC(C1CC1)N(CC(=O)NC(=O)NC1CC1)C1CC1 (stereo unspecified) | -6.692 |
| CCC1CN(C(=O)c2cc(C(C)=O)c(C)[nH]c2=O)CCN1C(C)C (stereo unspecified) | 0.5617 |
| Cc1ccc2cc(C3(O)CCN(C)CC3)ccc2n1 | -2.467 |
| O=C(NC[C@@H]1CCCO1)c1cccnc1N1CCCC1c1ccccc1 (stereo partly specified) | 120.1 |
| CC[C@H]1COCCN1C(=O)c1cnc(-c2ccccc2)nc1C | -84.76 |
| CCN1CCC(CNC(=O)C(c2ccc(F)cc2)N(C)C)(N(C)C)CC1 (stereo unspecified) | -1.923 |

| Compound | Percent Effect [%] |
| --- | --- |
| CCc1nc(C)cn1C(=O)Nc1ccccc1 | 107.6 |
| CN(Cc1cc(Br)cn1C)C(=O)Cc1cccnc1 | -0.2173 |
| O=C(c1ccsc1)N1CC(c2nc(-c3ccc[nH]c3=O)no2)C1 | -1.062 |
| CC(C)(C)c1cn2nc(N3CCCC3Cn3cccn3)sc2n1 (stereo unspecified) | 7.986 |
| CC(C)CN1CC(c2nc(C3CC3)n[nH]2)CC1=O (stereo unspecified) | 4.423 |
| O=S(=O)(c1ccc2c(c1)OCCO2)N1CCc2ccccc2C1 | 119.9 |
| CN(C)C(=O)N1CC2(CCNCC2)c2cc(Cl)ccc21.Cl | -23.53 |
| Cc1cccc(C(=O)N2CCCC2c2c(C)n[nH]c2C)c1 (stereo unspecified) | 0.2093 |
| O=C(CC1CCCC1)N1CCCC1c1ccc(CN2CCOCC2)cn1 (stereo unspecified) | 123.2 |
| Cc1ccc2c(c1)C1(CCN(C(N)=O)CC1)CN2CC1CC1 | 104 |
| Cc1cccc(N(CCC(N)=O)CC(=O)Nc2ccccc2)c1 | 2.508 |
| CCn1c(C)nnc1SCCNC(=O)c1cnc(N(C)C)nc1C | -11.93 |
| COCCN1CCCC(O)(CN2CCN(c3cnccn3)CC2)C1=O (stereo unspecified) | -3.22 |
| O=C(NCc1cc(N2CCOCC2)ncn1)c1cccc(CO)n1 | -9.818 |
| CN1CCN(C(=O)c2cccn2C)Cc2cccnc21 | 105.6 |
| O=C1CO[C@H]2CN(S(=O)(=O)c3ccccc3)C[C@H]2N1Cc1ccccn1 | 1.166 |
| COc1cccc(CC2(C(=O)O)CCN(c3nccs3)CC2)c1 | 5.275 |
| COc1cccc2c1OCC(C(=O)N1CCC(N3CCSCC3)CC1)C2 (stereo unspecified) | -10.16 |
| COCC1Cn2nnc(-c3cnn(C)c3)c2CN1Cc1ccsc1.O=C(O)C(F)(F)F (stereo unspecified) | 97.96 |
| CC(C)CN1CC[C@@H]2[C@H](CC1)N(C(=O)c1ccccc1)CCS2(=O)=O.O=C(O)C(F)(F)F | -7.451 |
| CC(C)c1nccn1C(C)C(=O)N1CCN(c2ccccc2Cl)CC1 (stereo unspecified) | -35.17 |
| Cc1nc(C)n(CC2CCCN2Cc2cnc(C)s2)n1 (stereo unspecified) | -0.1768 |
| CSc1ccc(NCC(=O)NC(=O)NCC(F)(F)F)cc1F | 2.815 |
| CN(C)C(=O)c1cccc(NC(=O)CN2CCCCC2C2OCCO2)c1 (stereo unspecified) | -9.797 |
| O=C1CN(Cc2nnc(-c3ccc(Cl)cc3)o2)CCN1 | -10.36 |
| COc1ccc2[nH]c3c(c2c1)CN(c1cc(NCCO)nc(N)n1)CC3 | 97.63 |

| Compound | Percent Effect [%] |
| --- | --- |
| Cc1nc2sccn2c1CNC1(c2ccccc2F)CCCC1.O=C(O)CC(O)(CC(=O)O)C(=O)O | 86.58 |
| O=S(=O)(NCc1ccccc1Cn1cncn1)C1CCCC1 | 4.456 |
| CNC(=O)c1cccc(CCNc2ccccn2)c1 | -20.45 |
| COc1ccc(-c2noc(C(N)CCSC)n2)cc1OC (stereo unspecified) | 100.4 |
| CCCN1CC(NC(=O)Nc2nc(C)n(C(C)C)n2)CC1=O (stereo unspecified) | -10.65 |
| C[C@]1(O)CN(CCC(N)=O)CC[C@@H]1Oc1cccc(F)c1 | 109.4 |
| Cc1nc(C2CCCN2C(=O)c2cnns2)no1 (stereo unspecified) | -16.56 |
| CCOC(=O)C1=NOC(Cc2cc(OC)c3c(c2)OCO3)C1 (stereo unspecified) | 92.3 |
| COCC(=O)N1CCN(S(=O)(=O)c2ccccc2)[C@@H](C(=O)OC)C1 | 2.651 |
| CC1CCCN(c2ccccc2OCC(=O)NC2CC2)C1 (stereo unspecified) | -2.178 |
| O=C(N1CCOCC1)N1CCc2ncnc(NC3CCC3)c2CC1.O=C(O)C(F)(F)F | 91.29 |
| O=C1NCC(C(=O)Nc2ncc(Cc3cccc(F)c3)s2)N1 (stereo unspecified) | 100.2 |
| NC(=O)c1cnn2c1NCC(CNCCc1ccco1)C2 (stereo unspecified) | -4.106 |
| CCOc1ccccc1CNC(=O)N1CCC(n2cncn2)CC1 | 121.4 |
| Cc1cnc(C(=O)N2CCCC(c3nccn3Cc3cscn3)C2)cn1 (stereo unspecified) | 3.931 |
| CN1CC(=O)N(c2ccsc2)CC12CCN(C(=O)c1ccccc1)C2.O=C(O)C(F)(F)F (stereo unspecified) | 8.898 |
| CC(=O)N1CCCC1c1nc(C)cc(-c2ccc(F)cc2)n1 (stereo unspecified) | 79.53 |
| CCC1CN(C(=O)c2ccc(=O)[nH]c2)CCC(=O)N1Cc1ccccc1 (stereo unspecified) | -17.04 |
| CCc1nccn1C1CCCN(C(=O)Cc2ccc(OC)c(F)c2)C1 (stereo unspecified) | -2.667 |
| O=C(CO)N1C[C@H]2CC[C@@H]1CN(C1Cc3ccccc3C1)C2 | -7.791 |
| O=C(NCc1cccnc1OCC(F)(F)F)N1CCOCC1 | -14.27 |
| CCCc1ccc(CN2CCN(C(=O)C(C)C)[C@@H]3CS(=O)(=O)C[C@@H]32)o1 | 2.422 |
| Cc1noc(C2CCN(C(=O)c3cc(Cl)c(Cl)n3C)CC2)n1 | -8.55 |
